Bioassay records: PubChem BioAssay, The Scripps Research Institute Molecular Screening Center
The list is not random: actives were taken first. Their share in the collection is about 3.4%.
GPR151 activ = activators of human GPR151, primary screen, cell-based, PathHunter beta-arrestin, luminescence. G-protein coupled receptor 151 (Homo sapiens), Q8TDV0. PathHunter beta-arrestin GPR151 cells. activation, % at 11.2 µM. 650,000 compounds, 1% hits; in the data active = activation above about 4.9%;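 note: 0% = median of compound wells and 100% = cells with positive control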
MITF primary = MITF inhibitors, primary screen, biochemical, AlphaScreen, human; AlphaScreen MITF homodimerization, bead proximity signal; inhibition, % at 2.6 µM; 650,000 compounds, 0.91% hits; AID 1259374, 2018; in the data active = inhibition above about 50%;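 note: 0% = vehicle wells with protein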
FBW7 act = FBW7 E3 ligase activators, primary screen, biochemical, AlphaScreen, human. AlphaScreen FBW7–phospho-cyclin E peptide binding, activator screen. 650,000 compounds, 0.13% hits. normalized activity (activation), % at 26.1 µM. F-box/WD repeat-containing protein 7 (Homo sapiens), Q969H0; in the data active = normalized activity above about 1.9%;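 note: purified mutant Fbw7 with reduced substrate affinity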
TEAD-YAP inh = TEAD-YAP interaction inhibition, primary screen, TEAD-YAP interaction inhibitor project, luminescence, HEK-TIYL cells; TEAD-Gal4/YAP UAS-luciferase luminescence; inhibition, % at 9.12 µM; AID 1259422, 2018; 640,000 compounds, 1.4% hits; in the data active = inhibition above about 32%;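 note: 0% = median of test compound wells and 100% = reference inhibitor wells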
GPR151 confirm = GPR151 activators, triplicate retest, confirmation, cell-based, PathHunter beta-arrestin, luminescence; shares compounds with GPR151 activ; GPR151 PathHunter beta-arrestin cells, 90 min; % of EA-reagent control over plate median; activation, % at 11.2 µM; 6,700 tested, under 10 active; AID 1508609, 2020;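 active = mean percent activation across replicates above the confirmation screen cutoff of 4.91%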
GPR119 counter = GPR119 activators in beta-arrestin cells, counter-screen for GPR151 activator project, cell-based, PathHunter beta-arrestin, luminescence, triplicate | AID 1508611, 2020 | 6,700 compounds, 0.3% hits | activation, % at 11.2 µM | shares compounds with GPR151 activ | 90 min; 0 = compound-well median, 100 = enzyme-acceptor control;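 active = mean percent activation in the counterscreen above 29.09%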;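 note: counterscreen on off-target GPR119 to flag nonselective hits from the GPR151 activator screen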
Target sequence (Q8TDV5 whole entry, looked up): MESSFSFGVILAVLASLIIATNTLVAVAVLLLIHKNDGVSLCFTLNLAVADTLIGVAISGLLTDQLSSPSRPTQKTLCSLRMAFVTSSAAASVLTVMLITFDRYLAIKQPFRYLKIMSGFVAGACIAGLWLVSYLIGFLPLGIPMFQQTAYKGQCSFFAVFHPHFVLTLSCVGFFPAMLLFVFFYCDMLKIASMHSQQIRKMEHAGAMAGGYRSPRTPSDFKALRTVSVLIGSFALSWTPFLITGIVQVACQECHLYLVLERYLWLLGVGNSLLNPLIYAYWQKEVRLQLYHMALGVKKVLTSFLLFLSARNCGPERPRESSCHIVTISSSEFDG
Active calls of the source: *; . = not tested or not shown.

SMILES	GPR151 activ	MITF primary	FBW7 act	TEAD-YAP inh	GPR151 confirm	GPR119 counter
Cn1cccc1CN1CCN(S(C)(=O)=O)CC1	0	22	0	-9	.	.
O=C(CCN1C(=O)/C(=C\c2cccs2)SC1=S)N1CCCC1	6.0*	5	-1	21	-1	-8
O=C(NCCN1CCN(S(=O)(=O)c2ccccc2)CC1)C(=O)NCc1ccco1	5.7*	-2	0	5	0	-8
O=C(O)C1CCCN(c2ncnc3scc(-c4ccccc4)c23)C1 (configuration not stated)	18*	4	0	-5	-1	-4
CN(C)C(=O)[C@@H]1C[C@@H](Sc2nccn2C)CN1Cc1cccc(F)c1	-1	-18	0	-2	.	.
Cc1ccc(OCC(=O)NC(=S)Nc2ccc(Cl)cn2)cc1	2	10	0	0	.	.
Cc1ccc(NC(=O)c2nn3c(c2Br)NC(c2cccs2)CC3C(F)(F)F)cc1C (configuration not stated)	7.1*	0	0	-1	0	0
COc1ccccc1/C=C/C(=O)Nn1c(C)nc2ccccc2c1=O	0	-3	0	15	.	.
CCN1C(=O)c2ccccc2S(=O)c2ccc(C(=O)N3CCC4(CC3)OCCO4)cc21 (configuration not stated)	1	2	0	8	.	.
COc1ccc(C(=O)NCCC(=O)NCC2CCCO2)cc1OC (configuration not stated)	5.7*	-4	0	-8	0	9
COc1ccc(C2C(C(=O)NCC3COc4ccccc4O3)c3ccccc3C(=O)N2c2ccc(OC)cc2)cc1 (configuration not stated)	7.2*	8	0	8	0	-8
Cc1ccc(C(C)C)c(OC2=NS(=O)(=O)c3cc([N+](=O)[O-])ccc32)c1	13*	16	0	6	-1	-6
O=C(Nc1ccc([N+](=O)[O-])cc1Cl)c1cnn2cc(Br)cnc12	7.2*	3	0	0	-1	6
O=[N+]([O-])c1ccc(C(O)CNCCCN2CCOCC2)cc1 (configuration not stated)	7.0*	-1	0	12	-1	-11
C/C(=C\c1nsc(Nc2ccc(F)c(Cl)c2)n1)NCc1ccc(C)cc1	0	-5	0	-4	.	.
COc1ccc(CC(=O)Nc2ccccc2C(F)(F)F)cc1	-1	15	0	-1	.	.
CCn1c2ccccc2c2cc(NC(=O)Cn3cnc4c3c(=O)n(C)c(=O)n4C)ccc21	6.1*	3	0	-4	0	-2
COC(=O)c1ccccc1NC(=O)c1cccc(NC(=O)CSc2ccccc2)c1	-1	8	0	4	.	.
COc1cc(CNCc2cccc(OC)c2OC)cc(OC)c1	1	21	0	3	.	.
COc1cccc(CN(C)S(=O)(=O)c2c(C)noc2/C=C/N(C)C)c1	0	-10	0	1	.	.
COc1ccc(N2CC(O)=C(c3nc4ccccc4[nH]3)C2=N)cc1Cl	6.0*	0	0	-18	0	-3
Cc1ccccc1OC1=NS(=O)(=O)c2cc([N+](=O)[O-])ccc21	8.6*	11	0	9	0	-8
Cc1ccc(S(=O)(=O)N(CC(O)Cn2nc(C)cc2C)c2cccc([N+](=O)[O-])c2)cc1 (configuration not stated)	5.8*	7	0	10	3	4
CCS(=O)(=O)N1CCN=C1SCc1ccccc1	5.6*	-7	0	5	1	10
CC(C)=CCN1CCN(Cc2sccc2C)CC1CCO (configuration not stated)	12*	0	0	-14	2	15
CCOC(=O)c1sc2nc(SCC(=O)c3ccccc3)n(Cc3ccc(Cl)cc3)c(=O)c2c1C	-1	0	0	-9	.	.
